# Experimental data as given in ChEMBL document CHEMBL3988442, “University of Dundee, Small-Polar-MMV Screening Library” (2021).
# In all, about 66,000 compounds went through this assay and about 960 (1.5%) showed an effect of 50% or more. Shown is part of a subset that was picked to be rich in strong results.
# Test system: Trypanosoma brucei
# Assay: Trypanosoma brucei 72 hour study
# Format: functional, organism-based
# Parameters: scale not given: in the data most compounds retested in dose-response had high values
structure (smiles),measurement,setting,value
O=C(CC1CC2(CCN(CC3CC3)CC2)Oc2ccccc21)NC1CC1.O=C(O)C(F)(F)F (stereo not drawn),Percent Effect,"30.3 µM, […]",11.6%
CCC[C@H]1CN(S(=O)(=O)N(C)Cc2ccccc2)C[C@@H]1N,Percent Effect,"30 µM, 30.03 µM",8.364%
CCOCc1ccccc1NC(=O)NC1CCN(C2CCCC2)C1 (stereo not drawn),Percent Effect,"30.3 µM, […]",99.06%
CCOCc1ccccc1NC(=O)NC1CCN(CC(F)(F)F)C1 (stereo not drawn),Percent Effect,"30.3 µM, […]",8.993%
CCOCc1ccccc1NC(=O)NC1CCN(c2ccccc2)C1 (stereo not drawn),Percent Effect,"30.3 µM, […]",12.17%
CN1CCCC(c2ccnc(C(=O)NCC3CC3)c2)C1 (stereo not drawn),Percent Effect,"30.3 µM, […]",-15.86%
Cn1cc(CN2CCCC3(CCCCN3S(C)(=O)=O)C2)cn1.O=C(O)C(F)(F)F (stereo not drawn),Percent Effect,"30 µM, 30.03 µM",-25.71%
Cc1cccc(-c2nc(N)nc3c2CN(C(=O)c2cc(C)n[nH]2)C3C)c1 (stereo not drawn),Percent Effect,"30.3 µM, […]",90.24%
Cc1cccc(-c2nc(N)nc3c2CN(C(=O)c2ccncn2)C3C)c1 (stereo not drawn),Percent Effect,"30.3 µM, […]",-0.8654%
COCC(=O)N1Cc2c(-c3cccc(C)c3)nc(N)nc2C1C (stereo not drawn),Percent Effect,"30.3 µM, […]",-11.02%
Cc1ccc(CCNc2nc(-c3ccncc3)nc3c2CCNCC3)o1,Percent Effect,"30.3 µM, […]",-212%
COCCNc1nc2c(c(NCCc3cccs3)n1)CCNCC2,Percent Effect,"30 µM, 30.03 µM",-24.48%
c1csc(CCNc2nc(-c3ccncc3)nc3c2CCNCC3)c1,Percent Effect,"30.3 µM, […]",104%
O=C(C1CCC1)N1CCO[C@H]2[C@H](OCCCn3cccn3)CC[C@@H]21.O=C(O)C(F)(F)F,Percent Effect,"30.3 µM, […]",-14.88%
CC(C)c1nnsc1CN1CCc2[nH]nc(-c3ccc(F)c(F)c3)c2C1,Percent Effect,"30.3 µM, […]",8.442%
CCc1nc(C)sc1CN1CCc2[nH]nc(-c3ccc(F)c(F)c3)c2C1,Percent Effect,"30.3 µM, […]",9.305%
CC(C)c1nnsc1CN1CCc2[nH]nc(-c3ccc(Cl)cc3)c2C1,Percent Effect,"30.3 µM, […]",100.2%
Cn1nc(N2CCCC(C(=O)Nc3nc4ccccc4s3)C2)ccc1=O (stereo not drawn),Percent Effect,"30 µM, 30.03 µM",-10.15%
Cc1nc(COC[C@@H]2CCC[C@@]23CN(C)CCO3)cs1.O=C(O)C(F)(F)F,Percent Effect,"30 µM, 30.03 µM",42.28%
Cc1ncc(C(=O)NC2CCN(CCOc3ccc(Br)cc3)CC2)s1,Percent Effect,"30.3 µM, […]",9.7%
CCc1nnsc1C(=O)NC1CCN(CCOc2ccc(Br)cc2)CC1,Percent Effect,"30.3 µM, […]",50.82%
Cc1nc(C(=O)NC2CCN(CCOc3ccc(Br)cc3)CC2)cs1,Percent Effect,"30.3 µM, […]",34.31%
CN(C)CC1CN(C(=O)Cc2ccccc2)Cc2nccn2C1.O=C(O)C(F)(F)F (stereo not drawn),Percent Effect,"30 µM, 30.03 µM",-30.18%
CC(=O)N1CCC2(CCN(C(=O)c3ccc(Cl)c(C(F)(F)F)c3)C2)C1 (stereo not drawn),Percent Effect,"30 µM, 30.03 µM",28.83%
NC(=O)C1CCCN1Cc1cccc(NC(=O)c2ccsc2)c1 (stereo not drawn),Percent Effect,"30 µM, 30.03 µM",12.83%
NC(=O)C1CCCN1Cc1cccc(NC(=O)c2cc(Cl)cc(Cl)c2)c1 (stereo not drawn),Percent Effect,"30 µM, 30.03 µM",26.87%
NC(=O)C1CCN(Cc2cccc(NC(=O)c3ccsc3)c2)CC1,Percent Effect,"30 µM, 30.03 µM",50.19%
O=C(c1cc(C2CCCCN2CCO)n[nH]1)N1CCOCC1.O=CO (stereo not drawn),Percent Effect,"30.3 µM, […]",-18.9%
CC(C)c1cc(C(=O)N2CCc3nc(C4CCCN4)ncc3C2)cs1.Cl (stereo not drawn),Percent Effect,"30.3 µM, […]",-27.95%
CCN(CC)Cc1ccc(C(=O)N2CCCC2c2cnn(C)c2)o1 (stereo not drawn),Percent Effect,10 µM,2.271%
CN(CC(=O)Nc1ccccc1C(=O)NC1CC1)Cc1ccccc1Cl,Percent Effect,"30 µM, 30.03 µM",-3.79%
CCOc1ccccc1NC(=O)NCc1ccoc1,Percent Effect,"30 µM, 30.03 µM",-38.02%
CCOc1cccc(CNc2ccccc2Cl)c1O,Percent Effect,"30 µM, 30.03 µM",-19.48%
CNC(=O)CN(C)Cc1ccc(F)cc1Cl,Percent Effect,"30 µM, 30.03 µM",-10.17%
CCOc1ccccc1NC(=O)CN(C)Cc1ccccc1Cl,Percent Effect,"30 µM, 30.03 µM",104.4%
CCOC(=O)c1ccccc1NC(=O)CN(C)Cc1ccccc1Cl.O=C(O)C(=O)O,Percent Effect,"30 µM, 30.03 µM",103.8%
O=C(NCCc1cccs1)[C@H]1CO[C@H]2CCN(CC3CC3)C[C@H]2C1.O=C(O)C(F)(F)F,Percent Effect,"30.3 µM, […]",-52.96%
CN(CC(=O)c1ccc2[nH]c(=O)[nH]c2c1)Cc1ccc2c(c1)OCO2,Percent Effect,"30.3 µM, […]",2.207%
CCOCC(O)CN1CCN(C(=O)c2ccc(N(C)C)nn2)CC1 (stereo not drawn),Percent Effect,"30.3 µM, […]",-26.53%
same,Percent Effect,"10 mM, 10 mM as filed; unlikely as a test dose",-123.6%
Cc1noc(NC(=O)c2ccc(OC(F)(F)F)cc2)n1,Percent Effect,"30 µM, 30.03 µM",107.1%
Cc1noc(NC(=O)c2ccccc2)n1,Percent Effect,"30.3 µM, […]",22.26%
COc1cc(C(=O)Nc2nc(C)no2)cc(OC)c1Br,Percent Effect,10 µM,-27.84%
Cc1ccc(C(=O)Nc2nc(C)no2)cc1,Percent Effect,"30.3 µM, […]",24.35%
Cc1noc(NC(=O)c2ccc(F)cc2)n1,Percent Effect,"30.3 µM, […]",23.19%
Cc1noc(NC(=O)CCNC(=O)c2ccc(Br)cc2)n1,Percent Effect,"30.3 µM, […]",-27.06%
COc1cc(C(=O)Nc2nc(C)no2)ccc1OC(F)F,Percent Effect,10 µM,-60.85%
Cc1noc(NC(=O)c2cccc(Br)c2)n1,Percent Effect,"30.3 µM, […]",69.68%
Cc1noc(NC(=O)c2ccc(C)c(F)c2)n1,Percent Effect,"30 µM, 30.03 µM",65.47%
COc1cc(C(=O)Nc2nc(C)no2)ccc1C,Percent Effect,"30 µM, 30.03 µM",38.15%
Cc1noc(NC(=O)c2ccc(Br)cc2)n1,Percent Effect,"30 µM, 30.03 µM",95.54%
Cc1noc(NC(=O)c2ccc(C#N)cc2)n1,Percent Effect,"30.3 µM, […]",-1.812%
CN1CCc2c(C#N)c(NCCCN3CCOCC3)n3cnnc3c2C1.Cl.Cl,Percent Effect,"30 µM, 30.03 µM",29.08%
CCOc1ccccc1CN1CCc2nc3ccsc3c(=O)n2CC1.Cl,Percent Effect,"30.3 µM, […]",-5.491%
CCOC1COC2(CCN(Cc3ccc(C)c(C)c3)CC2)C1.O=C(O)C(F)(F)F (stereo not drawn),Percent Effect,"30.3 µM, […]",17.79%
COc1ccc(NS(=O)(=O)c2cnc(NC(C)=O)s2)cc1,Percent Effect,"30.3 µM, […]",-9.359%
CN(Cc1cccnc1)[C@@H]1CN(Cc2cnn(C)c2)[C@@H]2CCCO[C@H]12.O=C(O)C(F)(F)F.O=C(O)C(F)(F)F.O=C(O)C(F)(F)F.O=C(O)C(F)(F)F,Percent Effect,"30.3 µM, […]",-6.057%
N#Cc1ccc(CNC(=O)C2=NN(c3ccccc3)C(=O)CN2)cc1,Percent Effect,"30 µM, 30.03 µM",-22.79%
O=C(NCc1cccnc1)C1=NN(c2ccccc2)C(=O)CN1,Percent Effect,"30 µM, 30.03 µM",71.31%
O=C(Nc1cccnc1)C1=NN(c2ccccc2)C(=O)CN1,Percent Effect,10 µM,-65.06%
CC(C)(C)CN1CCN(CC2CC2)C(CCO)C1 (stereo not drawn),Percent Effect,"30 µM, 30.03 µM",-40.11%
O=C(Nc1ccccn1)C1(n2cnnn2)CCCCC1,Percent Effect,"30 µM, 30.03 µM",-28.83%
O=C(O)C(F)(F)F.O=C1N(Cc2ccncc2)CCC12CCCN(c1ncc(F)cn1)C2 (stereo not drawn),Percent Effect,"30.3 µM, […]",-38.62%
COc1cccc(-c2cc(NCCN(C)C)nc3[nH]ccc23)n1,Percent Effect,"30.3 µM, […]",96.05%
COC(=O)CCNC(=O)c1cnc(Cc2ccc(F)cc2)s1,Percent Effect,"30 µM, 30.03 µM",3.867%
COCCn1ccc2cc(NC(C)=O)ccc21,Percent Effect,"30 µM, 30.03 µM",20.32%
Cc1ccc(C(=O)N2C[C@@H](OCc3cccnc3)[C@H]3OCCC[C@@H]32)o1.O=C(O)C(F)(F)F,Percent Effect,"30 µM, 30.03 µM",5.646%
Cc1cccc(CN(Cc2ccc(C)o2)C2CC(C)(C)NC(C)(C)C2)n1.O=C(O)CC(O)(CC(=O)O)C(=O)O,Percent Effect,"30.3 µM, […]",14.76%
Cc1cccc(C2CCCN2Cc2nc(N)nc(N(C)C)n2)c1C (stereo not drawn),Percent Effect,"30 µM, 30.03 µM",100.5%
Cc1nc[nH]c1CN1CCC2(CC1)CC(Nc1ncccn1)CO2.O=C(O)C(F)(F)F (stereo not drawn),Percent Effect,"30 µM, 30.03 µM",-22.29%
COc1cccc(CN2CCCC2c2c(C)nn(C)c2C)c1 (stereo not drawn),Percent Effect,"30 µM, 30.03 µM",-36.92%
COc1ccc(OCc2sc(C3(O)CCCNCC3)nc2C)cc1.Cl (stereo not drawn),Percent Effect,"30.3 µM, […]",57.18%
Cc1ccc2c(c1)CN(C(=O)c1cccnc1)C(CN(C)C)CO2.Cl (stereo not drawn),Percent Effect,"30.3 µM, […]",-3.741%
CC(C)Cc1ncc2c(n1)CN(c1nccc(NC(C)C)n1)C2,Percent Effect,"30 µM, 30.03 µM",89.54%
CN(c1ccc(C(=O)NCCCN2CCCCC2)c(Cl)c1)S(C)(=O)=O,Percent Effect,"30 µM, 30.03 µM",-14.39%
COc1cc(C(=O)N(Cc2ccco2)C2CC2)cc(OC)c1OC,Percent Effect,"30 µM, 30.03 µM",-6.757%
COc1ccc(CN2CCn3c(C(=O)N(C)C)cnc3C2)cc1.O=C(O)C(F)(F)F,Percent Effect,"30.3 µM, […]",-109.7%
COc1ccc2c(c1)c(-c1nc(C)ncc1CN)cn2C,Percent Effect,"30.3 µM, […]",-32.27%
Brc1cccnc1OC1CCNCC1.Cl,Percent Effect,"30 µM, 30.03 µM",-18.95%
Cn1ccc2c(C(=O)N3CCC(C(N)=O)CC3)cccc21,Percent Effect,"30 µM, 30.03 µM",51.42%
CCn1nnc2c1C(COCC(=O)N(C)C)CN(Cc1ccco1)C2.O=C(O)C(F)(F)F (stereo not drawn),Percent Effect,"30.3 µM, […]",-38.68%
c1cc(-c2n[nH]c(CNc3nnc(C4CC4)o3)n2)ccn1,Percent Effect,"30.3 µM, […]",0.7676%
CC(C)N(C)Cc1cnc2n1CCN(C(=O)Cc1ccsc1)C2.O=C(O)C(F)(F)F,Percent Effect,"30 µM, 30.03 µM",-22.47%
CN(C)S(=O)(=O)N1CCC2(COCc3cnc(NCC4CC4)nc32)C1 (stereo not drawn),Percent Effect,"30 µM, 30.03 µM",-49.38%
O=C(O)C(F)(F)F.O=C(O)C(F)(F)F.O=C(c1ccncc1)N1CC2(CCNCC2)c2cc(Cl)ccc21,Percent Effect,"30.3 µM, […]",-51.23%
Cl.O=S(=O)(N1CCCC1)N1C[C@@H](c2cccc(F)c2)[C@@H]2NCCCCC[C@H]21,Percent Effect,"30.3 µM, […]",-12.23%
CC(C)c1ncc(CN2CCC(CO)C2)cn1.O=C(O)CC(O)(CC(=O)O)C(=O)O (stereo not drawn),Percent Effect,"30.3 µM, […]",-24.24%
O=C(NCc1cccnc1)N1CCC2(CC(=O)N(c3ccsc3)C2)C1.O=C(O)C(F)(F)F (stereo not drawn),Percent Effect,"30.3 µM, […]",-73.27%
Cc1ccsc1-c1cccc(-c2ccn(CC3CCNC3)n2)c1 (stereo not drawn),Percent Effect,"30 µM, 30.03 µM",33.01%
Cc1cc(C)nc(N2CC[C@H](Oc3ccccc3F)[C@@H](O)CC2)n1,Percent Effect,"30.3 µM, […]",-2.702%
Cc1ccc(Oc2cc(F)ccc2O[C@@H]2CCC[C@@H](N)[C@H]2O)cc1,Percent Effect,"30.3 µM, […]",100.7%
CN[C@@H]1CCC[C@@H](Oc2ccccc2Oc2ccc(C)cc2)[C@@H]1O,Percent Effect,"30.3 µM, […]",101%
CNCc1cc(F)ccc1Oc1ccc(F)cc1,Percent Effect,"30.3 µM, […]",-17.97%
N[C@@H]1CCC[C@@H](Oc2ccc(F)cc2Oc2cccc(F)c2)[C@@H]1O,Percent Effect,"30.3 µM, […]",3.71%
Cc1noc(C)c1C(=O)N[C@@H]1CCC[C@@H](Oc2ccccc2)[C@@H]1O,Percent Effect,"30.3 µM, […]",5.859%
N[C@@H]1CCC[C@@H](Oc2ccc(F)cc2Oc2ccccc2)[C@@H]1O,Percent Effect,"30.3 µM, […]",101.1%
CN(C(=O)c1ccon1)[C@@H]1CCC[C@@H](Oc2ccccc2)[C@@H]1O,Percent Effect,"30.3 µM, […]",-27.68%
Cc1noc(C)c1C(=O)N[C@@H]1CC[C@@H](Oc2ccccc2)[C@@H]1O,Percent Effect,"30.3 µM, […]",-4.467%
